Source: PubChem BioAssay
ELG1 repair inh: blocks ELG1-dependent DNA repair in HEK293T cells; HEK293T ELG1-luciferase reporter, luminescence, 16 h; DNA damage induced by 5-fluorouridine; Potency, µM (series often up to 46.1 µM), most hits filed as inhibitors; 330,000 compounds, 2.3% hits; note: nearly all actives have a fitted effect of over 55% in size
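In this reporter screen, reduction of luminescence relative to DMSO vehicle indicated activity. Compounds and 5-fluorouridine were added together to 2,000 cells per well, incubated for 16 hr at 37 °C, then developed with ONE-Glo.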
DT40 TDP1 CPT: DT40-hTDP1 cell growth loss with CPT; chicken DT40 Tdp1-/-;hTDP1 cells + 20 nM CPT, ATP luminescence, 48 h; Potency, µM (series often up to 46.2 µM), actives largely listed as inhibitors; 420,000 compounds, 12% hits; note: nearly all actives have a fitted effect of over 55% in size
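Cell growth measured by CellTiter-Glo luminescence after a minimum 48 h, 37 C compound exposure with 20 nM CPT in Tdp1-knockout DT40 cells stably expressing hTDP1, seeded 400/well; qHTS titration format.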
12-LOX inh: inhibitors of human 12S-lipoxygenase ALOX12. P18054. purified 12hLO, xylenol orange hydroperoxide absorbance. Potency, µM (top dose mostly 108 µM), most hits filed as inhibitors. 580,000 compounds, 1.1% hits
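Purified human 12hLO (150 nM final) in 25 mM Hepes, 0.01% Triton X-100, pH 7.0 was preincubated 15 min at room temperature with compound. Then 40 uM arachidonic acid was added, 30 min. Hydroperoxide was read by Fe-XO absorbance ratio 573/405 nm.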
VP16 counter: Gal4-VP16 reporter inhibition counter-screen; Drosophila S2 Gal4-VP16 UAS-luciferase, luminescence, 20 h; Potency, µM (titrated, usually from 53.6 µM), most hits filed as inhibitors; 310,000 compounds, 3.5% hits;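 note: Gal4-VP16 expression switched on by copper sulfate through the metallothionein promoter; nearly all actives have a fitted effect of over 50% in size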
RORgamma inh: inhibitors of mouse ROR gamma transcriptional activity; P51450; Potency, µM (series often up to 53.6 µM), hits mostly inhibitors; 310,000 compounds, 5.4% hits; Drosophila S2 Gal4-RORgamma UAS-luciferase reporter, 20 h; note: nearly all actives have a fitted effect of over 60% in size
Target sequence (P51450 whole entry, looked up, the tested form may be a part): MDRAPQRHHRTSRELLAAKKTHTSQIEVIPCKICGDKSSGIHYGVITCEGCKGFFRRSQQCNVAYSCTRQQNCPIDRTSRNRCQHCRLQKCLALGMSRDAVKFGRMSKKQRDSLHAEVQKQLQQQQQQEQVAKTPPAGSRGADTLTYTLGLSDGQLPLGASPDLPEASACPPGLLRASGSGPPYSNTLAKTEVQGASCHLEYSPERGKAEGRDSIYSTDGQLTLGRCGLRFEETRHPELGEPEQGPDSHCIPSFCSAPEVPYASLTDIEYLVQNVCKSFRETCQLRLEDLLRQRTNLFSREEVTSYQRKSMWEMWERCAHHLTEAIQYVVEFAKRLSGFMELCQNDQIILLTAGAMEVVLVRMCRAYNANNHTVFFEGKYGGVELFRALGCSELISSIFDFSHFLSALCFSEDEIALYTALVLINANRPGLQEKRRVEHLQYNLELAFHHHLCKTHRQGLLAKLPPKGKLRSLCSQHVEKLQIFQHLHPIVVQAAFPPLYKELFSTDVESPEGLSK
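In this cell-based reporter format, copper sulfate (700 uM final) drives Gal4–ROR gamma fusion expression from a metallothionein promoter in Drosophila Schneider cells; compounds preincubated 1 hr, reporter read after 20 hr at ambient temperature.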
TDP1 cell noCPT: qHTS for Inhibitors of human tyrosyl-DNA phosphodiesterase 1 (TDP1): qHTS in cells in absence of CPT | DT40 Tdp1-/- hTDP1 cells, no CPT, ATP luminescence, 48 h | Potency, µM (series often up to 46.2 µM), actives largely listed as inhibitors | 420,000 compounds, 15% hits; note: nearly all actives have a fitted effect of over 55% in size
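Camptothecin absent (DMSO only). Human TDP1-complemented DT40 knockout cells, 400 cells/well, 37 °C for minimum 48 hr; ATP measured via CellTiter-Glo, 30 min dark incubation, luminescence.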
Numbers stand for hits; . = inactive; ? = inconclusive; / = no result shown; [ ] = dose if it differs, or a comment. Rows were chosen to be rich in hits. Some 15% of all compounds tested hit in one or more screens of this group. Calls come from the whole dose curve; as a rule, active = well fitted curve in the direction sought with a large enough effect; inconclusive = small, poorly fitted or top-dose-only effect, or another doubt; inactive = no such curve, though single readings can be large; an effect the other way counts as inactive or inconclusive.

SMILES | ELG1 repair inh | DT40 TDP1 CPT | 12-LOX inh | VP16 counter | RORgamma inh | TDP1 cell noCPT
CCc1ccc2oc(-c3ccc(N)cc3O)nc2c1 | / | / | . | / | / | /
CCCN(CC1CCOC1)C(=O)Nc1ccc(C)c(F)c1 (configuration not stated) | / | / | . | / | / | /
O=C(COc1ccc(F)cc1)Nc1ccc2c(=O)c3cccc(F)c3oc2c1 | / | / | . | / | / | /
Cc1ccc(COC(=O)c2cccc(S(=O)(=O)N3CCCCCC3)c2)cc1 | ? | . | . | / | / | .
CCc1cccc(NC(=O)COC(=O)/C=C/c2cccs2)c1 | . | . | . | / | / | .
CCCCCNc1ncnc2c(C)[nH]nc12 | / | 14.6µM | . | / | / | 23.1µM
CC(C)(C)OC(=O)CNC(=O)c1nc[nH]c1C(=O)N1CCc2ccccc2C1 | . | . | . | ? | 11.2µM | .
Cc1ccc(CNC(=O)N2CCCCCNC(=O)[C@@H]3CCCC[C@@H]32)cc1 | / | / | . | / | / | /
CC(C)CNC(=O)c1cc([N+](=O)[O-])ccc1N1CCOCC1 | . | . | . | . | . | .
CCN(c1cccc(C)c1)S(=O)(=O)c1cc2c3c(c1)CCN3C(=O)CC2 | . | 29.1µM | / | / | / | 14.6µM
COc1ccc(-n2cc(C(=O)Nc3ccc(F)c(F)c3)nn2)cc1 | / | / | . | / | / | /
O=C(C[C@@H]1C/C=C\C[C@@H](Cc2ccc(F)cc2)C(=O)OC[C@H]2CCCN2C1=O)N[C@H](CO)Cc1ccccc1 | ? | ? | . | / | / | 21µM
COc1ccc(C(=O)NCC(c2cccnc2)N2CCN(c3ccccc3)CC2)cc1 (configuration not stated) | / | ? | . | / | / | 16.4µM
Cc1ccc(-n2nc(N3CCCN(S(=O)(=O)c4cccc5nsnc45)CC3)ccc2=O)cc1 | / | / | . | / | / | /
COc1ccc2sc(-c3ccc(N(C)C)cc3)c(C#CCCO)c2c1 | . | ? | . | / | / | 16.4µM
N#Cc1nc(-c2cccc3ccccc23)oc1NCc1ccc(F)cc1 | / | / | . | / | / | /
Cc1cccc(C)c1NC(=O)CNC(=O)c1cc2cc(Cl)ccc2nc1C | / | / | . | / | / | /
Cc1cccc(C(=O)NNC2=CC(=O)CC(C)(C)C2)c1O | ? | . | . | . | ? | .
COc1ccc(C(C(=O)NC2CCCC2)N(C(=O)c2snc(-c3ccc(F)cc3)c2N)c2ccc(F)cc2)cc1 (configuration not stated) | . | 9.2µM | . | . | . | 14.6µM
Fc1cc(F)cc(NC(=S)Nc2ccccc2N2CCOCC2)c1 | . | . | . | .[10 µM] | 12.6µM | 25.9µM
O=C(O)c1ccc(CN2C[C@H](O)C[C@H]2c2nc(C3CC3)no2)cc1 | / | / | . | / | / | /
CCCCN(C)C(=O)c1ccc2nc(C)c(C)nc2c1 | / | / | . | / | / | /
CN1CCN(c2ccc(S(=O)(=O)N3CCCCC3)cc2NC(=O)Cc2ccc(Cl)cc2)CC1 | . | ? | ? | . | . | 23.1µM
Cc1ccc(Nc2nc(N)nc(COc3ccccc3C(N)=O)n2)cc1 | / | / | . | / | / | /
NC(=O)[C@@H](Cc1c[nH]c2ccccc12)NC(=O)[C@@H]1C[C@@H](NS(=O)(=O)c2cccs2)CCN1C(=O)COCC(=O)O | / | / | . | / | / | /
SMILES | ELG1 repair inh | DT40 TDP1 CPT | 12-LOX inh | VP16 counter | RORgamma inh | TDP1 cell noCPT
CCCCN(Cc1ccccc1)c1ccc(C(=O)O)cc1NS(=O)(=O)c1ccc(C(C)=O)cc1 | / | / | 5.6µM | / | / | /
Cc1cccc(-c2nc(CCNC(=O)COc3ccccc3)cs2)c1 | / | ? | . | / | / | ?
O=S1(=O)N=C(Nc2nc3c(s2)CCCC3)c2ccccc21 | ? | 6.5µM | . | 1.3µM | 0.45µM | 5.2µM
CCC(C)c1ccccc1NC(=S)NC(=O)c1ccco1 (configuration not stated) | ? | 23.1µM | ? | 3.16µM | 3.55µM | 13µM
c1ccc(Nc2cc(-c3ccccc3)nc3ncnn23)cc1 | . | . | . | ? | 15.8µM | ?
CCN1CCC2(CCC1=O)CN(Cc1cccc3cccnc13)CCN2C (configuration not stated) | / | / | . | / | / | /
CCc1ccc(-n2c(C)n[nH]c2=S)cc1 | . | . | ? | ? | 10µM | .
